Inconclusive results are not listed. The source made the active and inactive calls. Calls follow the shape of the dose curve; as a rule, active = well fitted curve in the direction sought with a large enough effect; inconclusive = small, poorly fitted or top-dose-only effect, or another doubt; inactive = no such curve, though single readings can be large; an effect the other way counts as inactive or inconclusive.
Key:
[1] = Quantitative High-Throughput drug screen in 47 multiple myeloma cell lines against the NCATS MIPE library collection: KMM1_JCRB cell viability assay (AID 1918960); also: nearly all actives have a fitted effect of over 30% in size
Procedure, shortened: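 Each line was plated at 500 cells/well and treated 48 h with library drugs. Viability came from CellTiter-Glo luminescence relative to DMSO and cell-free medium controls.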

[2] = Quantitative High-Throughput drug screen in 47 multiple myeloma cell lines against the NCATS MIPE library collection: JIM3_ECACC cell viability assay (AID 1918963; also: nearly all actives have a fitted effect of over 35% in size)
Excerpt: (§1) PI: Beverly A. Mock Ph.D.
(§2) Laboratory of Cancer Biology and Genetics,
(§3) Center for Cancer Research, National Cancer Institute,
(§4) National Institute of Health, Bethesda, Maryland
(§5) Drug resistance and disease progression are common in multiple myeloma (MM) patients, underscoring the need for new therapeutic combinations. […] We hypothesized that effective combinations would reduce MYC expression and enhance p16 activity. […] These preclinical data identify potentially useful drug combinations for evaluation in drug-resistant MM and reveal potential mechanisms of combined drug sensitivity.
(§6) Described herein is the primary MIPE qHTS used to cherrypick compounds. Validated compounds were then further tested for potential synergistic activiy.
(§7) [1] Peat TJ, Gaikwad SM, Dubois W, Gyabaah-Kessie N, Zhang S, Gorjifard S, Phyo Z, Andres M, Hughitt VK, Simpson RM, Miller MA, Girvin AT, Taylor A, Williams D, D'Antonio N, Zhang Y, Rajagopalan A, Flietner E, Wilson K, Zhang X, Shinn P, Klumpp-Thomas C, McKnight C, Itkin Z, Chen L, Kazandijian D, Zhang J, Michalowski AM, Simmons JK, Keats J, Thomas CJ, Mock BA. Drug combinations identified by high-throughput screening promote cell cycle transition and upregulate Smad pathways in myeloma. Cancer Lett. 2023 Aug 1;568:216284. doi: 10.1016/j.canlet.2023.216284. Epub 2023 Jun 24. PMID: 37356470; PMCID: PMC10408729.
(§8) SEQUENCE No. (e.g., 1, 2, 3, etc.); […] (e.g., Cells, Incubation, Reagent, etc.); VALUE and DESCRIPTION.
(§9) 1; Cells; 5 uL; white, solid bottom 1536-well Greiner assay plate.
(§10) 2; Compounds; 23 nL; Kalypsis pin tool (Wako USA) equipped with a 1536-well pin head to transfer to the assay plates.
(§11) 3; Incubation; 48 hours; 37C incubation.
(§12) 4; Reagent;5uL; CellTiter Glo (Promega).
5; Detector; 425V; Luminescence; Viewlux PerkinElmer.
NOTES (numbers refer to Sequence numbers above)
1. The cell-based screening methods employed in this study were like those previously published. Briefly, the corresponding myeloma cell lines were screened in 1,536-well plates with 500 cells, 5-uL per well for inhibition of cell viability (assessed by measuring ATP levels with CellTiterGlo).
2. NCATS MIPE 4.0 library of approved and investigational drugs were added using the Kalypsis pin tool. Wells treated with DMSO only for 100% viability and media only wells for 0% viability were used as controls.
3. The assay plates were covered and incubated for 48 hours in a 37C, 5% CO2 incubator with controlled humidity.
4. After 48 hours, CellTilter-GloTM luminescent substrate mix (Promega) reagent was added to the assay plate and plates we incubated for 5 min at room temperature.
5. Signal was measured as median relative luminescence units on a ViewLux (PerkinElmer) multiplate reader.
[1] […]

[3] = Quantitative High-Throughput drug screen in 47 multiple myeloma cell lines against the NCATS MIPE library collection: H1112_PLB cell viability assay (AID 1918967; also: nearly all actives have a fitted effect of over 30% in size)
Procedure, shortened: (§13)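 qHTS of the MIPE 4.0 collection: 500 myeloma cells/well, 48 h drug exposure at 37C in 5% CO2, then CellTiter-Glo for 5 min at room temperature before luminescence reading.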

[4] = Quantitative High-Throughput drug screen in 47 multiple myeloma cell lines against the NCATS MIPE library collection: Karpas25_ECACC cell viability assay (AID 1918968; also: nearly all actives have a fitted effect of over 35% in size); details: Karpas25 myeloma viability, CellTiter-Glo ATP, 48 h
Procedure, shortened: as §13

[5] = Quantitative High-Throughput drug screen in 47 multiple myeloma cell lines against the NCATS MIPE library collection: KMS27_JCRB cell viability assay (AID 1918970); also: nearly all actives have a fitted effect of over 30% in size
Procedure, shortened: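 CellTiter-Glo luminescence after 48 h drug exposure at 37 °C; 500 cells/well, 1536-well format, pin-tool compound addition; DMSO = 100%, media-only = 0% viability.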

[6] = Quantitative High-Throughput drug screen in 47 multiple myeloma cell lines against the NCATS MIPE library collection: JIM1_ECACC cell viability assay (AID 1918964)
Excerpt: as §1, §2, §3, §4, §5, §6, §7, §8, §9, §10, §11, §12
(§14) 5; Detector; 425V; Luminescence; Viewlux PerkinElmer. […]
(§15) 1. […] Briefly, the corresponding myeloma cell lines were screened in 1,536-well plates with 500 cells, 5-uL per well for inhibition of cell viability (assessed by measuring ATP levels with CellTiterGlo). […]
(§16) 5. Signal was measured as median relative luminescence units on a ViewLux (PerkinElmer) multiplate reader. […]

[7] = Quantitative High-Throughput drug screen in 47 multiple myeloma cell lines against the NCATS MIPE library collection: JJN3_DSMZ cell viability assay (AID 1918966; also: nearly all actives have a fitted effect of over 50% in size)
Procedure, shortened: as §13

[8] = Quantitative High-Throughput drug screen in 47 multiple myeloma cell lines against the NCATS MIPE library collection: Karpas417_ECACC cell viability assay (AID 1918961); details: Karpas417 myeloma viability, CellTiter-Glo ATP luminescence, 48 h
Procedure, shortened: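 Viability readout: CellTiter-Glo luminescence following 5 min room-temperature incubation with reagent. Prior exposure: 48 h, 37C, humidified 5% CO2, 500 cells per well.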

[9] = Quantitative High-Throughput drug screen in 47 multiple myeloma cell lines against the NCATS MIPE library collection: KHM11_PLB cell viability assay (AID 1918962); details: KHM11 myeloma cell viability, CellTiter-Glo ATP luminescence, 48 h; also: nearly all actives have a fitted effect of over 35% in size
Procedure, shortened: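 We plated 500 myeloma cells per well, pinned in MIPE 4.0 compounds, and incubated for 48 hours at 37C. ATP was then quantified with CellTiter-Glo, with DMSO and media-only wells defining 100% and 0%.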

[10] = Quantitative High-Throughput drug screen in 47 multiple myeloma cell lines against the NCATS MIPE library collection: INA6_PLB cell viability assay (AID 1918965; also: nearly all actives have a fitted effect of over 55% in size); details: INA6 myeloma viability, CellTiter-Glo ATP luminescence, 48 h
Excerpt: as §1, §2, §3, §4, §5, §6
[1] […]
as §14, §15, §16

Measured: Potency
Potency is read from the fitted curve at half-maximal effect.

COC(=O)C1=CCCN(C)C1
active: [4] 5.9 µM | [5] 0.003 µM
inactive: [1] | [2] | [3]

COc1ccc(C(=O)N2CCCC2=O)cc1
active: [1] 1.87 µM | [6] 3.32 µM | [4] 0.935 µM
inactive: [2] | [7] | [3]

O=C(O)c1nn(Cc2ccc(Cl)cc2Cl)c2ccccc12
inactive: [2] | [6] | [7] | [3] | [5]

C[C@@H]1C[C@@H]([C@H](O)CC2CC(=O)NC(=O)C2)C(=O)[C@@H](C)C1
active: [1] 0.209 µM | [8] 0.469 µM | [9] 0.372 µM | [2] 0.418 µM | [6] 0.148 µM | [10] 0.118 µM | [7] 0.187 µM | [3] 1.05 µM | [4] 1.05 µM | [5] 1.05 µM

Reference: PubChem BioAssay (NCATS)
